{"source": "PubChem BioAssay (NCATS)", "key": {"[1]": {"tested_on": "Zika virus NS2B-NS3 protease (unlinked complex)", "assay": "Primary screen GU Rhodamine qHTS for Zika virus inhibitors: Unlinked NS2B-NS3 protease assay (AID 1347159); also: nearly all actives have a fitted effect of over 60% in size", "method_in_brief": "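Compounds, tested up to 114 microM, were incubated for 15 minutes with 25 nM unlinked NS2B-NS3 protease at pH 8.0. Cleavage of 1.5 microM Rhodamine110 substrate was then followed by fluorescence for 15 minutes.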"}, "[2]": {"tested_on": "Zika virus NS2B-NS3 protease (linked construct)", "assay": "Primary screen NINDS Rhodamine qHTS for Zika virus inhibitors (AID 1347160); also: nearly all actives have a fitted effect of over 55% in size", "method_in_brief": "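Percent inhibition, normalized to uninhibited and enzyme-free controls, is fitted to a 4-parameter Hill equation. Fluorescence change comes from a 15-min cleavage of 1.5 microM bis-peptide Rhodamine110 substrate by 25 nM linked NS2B-NS3 at room temperature.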"}}, "note": "Records with an inconclusive call do not appear. Entries that show only a call come without a potency. Unmarked numbers belong to inactive results. Calls of active or inactive are those of the source. Calls follow the shape of the dose curve; as a rule, active = well fitted inhibition curve with a large enough effect; inconclusive = small, poorly fitted or top-dose-only effect; inactive = no such curve, though single readings can be large or run the other way. Potency is read from the fitted curve at half-maximal effect."}
{"smiles": "C=C1CC[C@@H]2[C@](C)(CO)[C@H](O)CC[C@@]2(C)[C@@H]1C/C=C1/C(=O)OCC1OC(=O)/C(=C/CO)C(O)C[C@@H]1C(=C)CC[C@@H]2[C@](C)(CO)[C@H](O)CC[C@]21C", "note": "(stereo not given in full)", "values": [{"measurement": "Potency", "setting": "[1]", "result": "inactive"}, {"measurement": "Potency", "setting": "[2]", "result": "inactive"}]}
{"smiles": "Cc1ccc(F)cc1S(=O)(=O)N[C@@H]1CCN(Cc2ccc(OC(C)C)cc2)C1", "values": [{"measurement": "Potency", "setting": "[1]", "result": "inactive"}, {"measurement": "Potency", "setting": "[2]", "result": "inactive"}]}
{"smiles": "CC(=O)O[C@@H]1[C@@H](O)[C@H](O[C@@H]2[C@@H](O)[C@@H](O)[C@H](O[C@H]3[C@H](O[C@H]4[C@H](O[C@H]5CC[C@@]6(C)C(CC[C@]7(C)C6CC=C6[C@@H]8CC(C)(C)CC[C@]8(C(=O)O)CC[C@]67C)[C@]5(C)CO)O[C@H](CO)[C@@H](O)[C@@H]4O)OC[C@@H](O)[C@@H]3O)O[C@H]2C)OC[C@H]1O", "note": "(stereo not given in full)", "values": [{"measurement": "Potency", "setting": "[1]", "result": "inactive"}, {"measurement": "Potency", "setting": "[2]", "result": "inactive"}]}
{"smiles": "Nc1nc(Cl)nc2c1ncn2C1OC(CO)C(O)C1F", "note": "(stereo not given)", "values": [{"measurement": "Potency", "setting": "[1]", "result": "inactive"}, {"measurement": "Potency", "setting": "[2]", "result": "inactive"}]}
{"smiles": "Cn1ncnc1[C@@H]1c2n[nH]c(=O)c3cc(F)cc(c23)N[C@H]1c1ccc(F)cc1", "values": [{"measurement": "Potency", "setting": "[1]", "result": "inactive"}, {"measurement": "Potency", "setting": "[2]", "result": "inactive"}]}
{"smiles": "CC1(CO)CC2C(O)C3=C(CC(C)(O)C2C1)C(=O)OC3", "note": "(stereo not given)", "values": [{"measurement": "Potency", "setting": "[1]", "result": "inactive"}, {"measurement": "Potency", "setting": "[2]", "result": "inactive"}]}
{"smiles": "CC(=O)O[C@@H]1[C@H](O[C@@H]2O[C@@H](CO)[C@H](O)[C@H]2O)[C@@H](O[C@@H]2O[C@@H](C)[C@H](O[C@@H]3OC[C@@H](O)[C@H](O)[C@H]3O)[C@@H](O)[C@H]2O)[C@H](OC(=O)[C@]23CCC(C)(C)C[C@H]2C2=CCC4[C@@]5(C)CC[C@H](O[C@@H]6O[C@H](C(=O)O)[C@@H](O)[C@H](O)[C@H]6O[C@@H]6O[C@H](CO)[C@H](O)[C@H](O)[C@H]6O)[C@@](C)(C=O)C5CC[C@@]4(C)[C@]2(C)C[C@H]3O)O[C@@H]1C", "note": "(stereo not given in full)", "values": [{"measurement": "activity change, negative = inhibition", "setting": "[1]", "result": "1.92% [at 19.1 µM]"}, {"measurement": "activity change, negative = inhibition", "setting": "[2]", "result": "10.8% [at 10.7 µM]"}]}
{"smiles": "CCn1c(-c2nonc2N)nc2c(C#CC(C)(C)O)ncc(OCC3CCCNC3)c21", "note": "(stereo not given)", "values": [{"measurement": "Potency", "setting": "[1]", "result": "inactive"}, {"measurement": "Potency", "setting": "[2]", "result": "inactive"}]}
{"smiles": "CC(C)CCCCC(=O)N[C@@H](CO)C(=O)N[C@@H](CC(C)C)C(=O)[C@@]1(CO)CO1", "values": [{"measurement": "Potency", "setting": "[1]", "result": "inactive"}, {"measurement": "Potency", "setting": "[2]", "result": "inactive"}]}
{"smiles": "Cc1cc(C)c(S(=O)(=O)n2cc(C)cc2C)c(C)c1", "values": [{"measurement": "Potency", "setting": "[1]", "result": "inactive"}, {"measurement": "Potency", "setting": "[2]", "result": "inactive"}]}
{"smiles": "O=C(NCCO)c1cccc(-c2cc(Nc3ccc(OC(F)(F)F)cc3)ncn2)c1", "values": [{"measurement": "Potency", "setting": "[1]", "result": "inactive"}, {"measurement": "Potency", "setting": "[2]", "result": "inactive"}]}
{"smiles": "C=CC(=O)N1CCC[C@@H](n2nc(-c3cccc(C(=O)Nc4ccc(C(C)C)c(C)c4)c3)c3c(N)ncnc32)C1", "values": [{"measurement": "Potency", "setting": "[1]", "result": "inactive"}, {"measurement": "Potency", "setting": "[2]", "result": "inactive"}]}
{"smiles": "C=CC(=O)Nc1ccc2ncnc(Nc3cccc(Br)c3)c2c1", "values": [{"measurement": "Potency", "setting": "[1]", "result": "44.7 µM (active)"}, {"measurement": "Potency", "setting": "[2]", "result": "inactive"}]}
{"smiles": "Cc1ccnn1-c1ccc(C(=O)N2CCN(S(=O)(=O)c3ccc(Cl)c(C(F)(F)F)c3)CC2)cc1", "values": [{"measurement": "Potency", "setting": "[1]", "result": "inactive"}, {"measurement": "Potency", "setting": "[2]", "result": "inactive"}]}
{"smiles": "O=C(NO)c1ccc(CC(=O)N(CCO)c2ccccc2)cc1", "values": [{"measurement": "Potency", "setting": "[1]", "result": "inactive"}, {"measurement": "Potency", "setting": "[2]", "result": "inactive"}]}
{"smiles": "OC(CC1c2ccccc2-c2cncn21)C1CCCCC1", "note": "(stereo not given)", "values": [{"measurement": "Potency", "setting": "[1]", "result": "inactive"}, {"measurement": "Potency", "setting": "[2]", "result": "inactive"}]}
{"smiles": "CC(=O)O[C@@H]1C[C@@]2(C)C(CC[C@]3(C)C2CC=C2C4CC(C)(C)CC[C@]4(C(=O)O)CC[C@]23C)C(C)(C)[C@H]1O", "note": "(stereo not given in full)", "values": [{"measurement": "Potency", "setting": "[1]", "result": "7.08 µM (active)"}, {"measurement": "Potency", "setting": "[2]", "result": "11.2 µM (active)"}]}
{"smiles": "Cc1cc(N2CCN(C(=O)Oc3ccc(-c4ccccc4)cn3)CC2)c2ccccc2n1", "values": [{"measurement": "Potency", "setting": "[1]", "result": "inactive"}, {"measurement": "Potency", "setting": "[2]", "result": "inactive"}]}
{"smiles": "O=C(c1ccc(OC(F)F)c(C#Cc2ccccn2)c1)N1Cc2cccnc2C1", "values": [{"measurement": "Potency", "setting": "[1]", "result": "inactive"}, {"measurement": "Potency", "setting": "[2]", "result": "inactive"}]}
{"smiles": "Cc1c(NC(=O)OCC2COCCN2)cn2ncnc(Nc3ccc4c(cnn4Cc4cccc(F)c4)c3)c12", "note": "(stereo not given)", "values": [{"measurement": "Potency", "setting": "[1]", "result": "inactive"}, {"measurement": "Potency", "setting": "[2]", "result": "inactive"}]}
{"smiles": "CCOc1ccc(-n2c(C(C)N(Cc3cccnc3)C(=O)Cc3ccc(F)c(C(F)(F)F)c3)nc3ncccc3c2=O)cc1", "note": "(stereo not given)", "values": [{"measurement": "Potency", "setting": "[1]", "result": "inactive"}, {"measurement": "Potency", "setting": "[2]", "result": "inactive"}]}
{"smiles": "C=C1/C(=C/C=C2\\CCC[C@]3(C)[C@@H]([C@H](C)CC[C@@H](O)C(C)(C)O)CC[C@@H]23)C[C@@H](O)C[C@@H]1O", "values": [{"measurement": "Potency", "setting": "[1]", "result": "inactive"}, {"measurement": "Potency", "setting": "[2]", "result": "inactive"}]}
{"smiles": "CCCC1(CCC)CCC2(CCN(CCCN(CC)CC)C2)CC1", "values": [{"measurement": "Potency", "setting": "[1]", "result": "inactive"}, {"measurement": "Potency", "setting": "[2]", "result": "inactive"}]}
{"smiles": "O=c1[nH]c2ccccc2n1CCN1CCN(c2cccc(C(F)(F)F)c2)CC1", "values": [{"measurement": "Potency", "setting": "[1]", "result": "inactive"}, {"measurement": "Potency", "setting": "[2]", "result": "inactive"}]}
{"smiles": "O=C(c1cc(Cc2n[nH]c(=O)c3ccccc23)ccc1F)N1CCCNCC1", "values": [{"measurement": "Potency", "setting": "[1]", "result": "inactive"}, {"measurement": "Potency", "setting": "[2]", "result": "inactive"}]}
{"smiles": "CC(C)(O)C1Cc2c(ccc(C(=O)CCc3ccccc3)c2O)O1", "note": "(stereo not given)", "values": [{"measurement": "Potency", "setting": "[1]", "result": "inactive"}, {"measurement": "Potency", "setting": "[2]", "result": "inactive"}]}
{"smiles": "CC(=O)OC1CC(C)(C(=O)O)CC2C3=CC(=O)C4C5(C)CCC(OC6OC(C(=O)O)C(O)C(O)C6OC6OC(C(=O)O)C(O)C(O)C6O)C(C)(C)C5CCC4(C)C3(C)CCC12C", "note": "(stereo not given)", "values": [{"measurement": "Potency", "setting": "[1]", "result": "inactive"}, {"measurement": "Potency", "setting": "[2]", "result": "inactive"}]}
{"smiles": "O=C(Nc1ccc(Cl)cc1)c1ccccc1NCc1ccncc1", "values": [{"measurement": "Potency", "setting": "[1]", "result": "inactive"}, {"measurement": "Potency", "setting": "[2]", "result": "inactive"}]}
{"smiles": "C=C1CC[C@@H](O)[C@]2(C)C[C@H]3OC(=O)C(=C)[C@H]3CC12", "note": "(stereo not given in full)", "values": [{"measurement": "Potency", "setting": "[1]", "result": "inactive"}, {"measurement": "Potency", "setting": "[2]", "result": "inactive"}]}
{"smiles": "O=C(NO)c1cnc(N2CCN(S(=O)(=O)c3ccc4ccccc4c3)CC2)nc1", "values": [{"measurement": "Potency", "setting": "[1]", "result": "inactive"}, {"measurement": "Potency", "setting": "[2]", "result": "inactive"}]}
{"smiles": "CCn1c(-c2nonc2N)nc2c(C#CCO)ncc(OCCCN)c21", "values": [{"measurement": "Potency", "setting": "[1]", "result": "inactive"}, {"measurement": "Potency", "setting": "[2]", "result": "inactive"}]}
{"smiles": "OC1(CN2CCC(COc3noc4cccc(O[C@@H]5CCOC5)c34)CC2)CCOCC1", "values": [{"measurement": "Potency", "setting": "[1]", "result": "inactive"}, {"measurement": "Potency", "setting": "[2]", "result": "inactive"}]}
{"smiles": "O=C(NCCN1CCOCC1)c1cc2c(Oc3ccc(NC(=O)C4(C(=O)Nc5ccc(F)cc5)CC4)cc3)ccnc2[nH]1", "values": [{"measurement": "Potency", "setting": "[1]", "result": "inactive"}, {"measurement": "Potency", "setting": "[2]", "result": "inactive"}]}
{"smiles": "CC(=O)C1=CCC2C3CC=C4CC(O)CC(O)C4(C)C3C(O)CC12C", "note": "(stereo not given)", "values": [{"measurement": "Potency", "setting": "[1]", "result": "inactive"}, {"measurement": "Potency", "setting": "[2]", "result": "inactive"}]}
{"smiles": "CNCc1cc(-c2ccccc2F)n(S(=O)(=O)c2cccnc2)c1", "values": [{"measurement": "Potency", "setting": "[1]", "result": "inactive"}, {"measurement": "Potency", "setting": "[2]", "result": "inactive"}]}
